# Hits are enriched below; roughly 19% of the tested compounds scored in any of these assays.
# TDP1 cell CPT: growth inhibition of DT40 Tdp1-/-;hTDP1 cells with camptothecin (screen for TDP1 inhibitors) | chicken DT40 Tdp1-/-;hTDP1 cells + 20 nM CPT, ATP luminescence, 48 h | Potency, µM (top dose mostly 46.2 µM), inactives show at the highest dose activity change, negative = growth inhibition, usual class: inhibitors | hit rate 12% among 420,000 | AID 686979; note: potency is the fitted concentration of half-maximal effect; % is set by controls: 0 for no effect and ±100 for the full control effect; nearly all actives have a fitted effect of over 55% in size
#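 Cell growth measured by CellTiter-Glo luminescence after a minimum 48 h, 37 C compound exposure with 20 nM CPT in Tdp1-knockout DT40 cells stably expressing hTDP1, seeded 400/well; qHTS titration format.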
# IL1B secr inh: inhibitors of inflammasome signaling (IL-1 beta secretion). hit rate 4.7% among 360,000. THP-1 LPS/ATP IL-1B secretion, AlphaLISA, 16 h; hits give low values. activity change, % at 57.5 µM. AID 743279; in the data active = activity change below about -50%; inconclusive = mostly about -30% to -49%; note: % is set by controls: 0 for no effect and ±100 for the full control effect
#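 THP-1 cells pretreated 1 hr with compounds (up to 57.5 uM final), then stimulated with LPS (250 ng/mL final) plus ATP (1.25 mM final); secreted IL-1B measured by AlphaLISA after 16 hr, decreased signal indicating inhibition.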
# DT40 TDP1 no CPT: qHTS for Inhibitors of human tyrosyl-DNA phosphodiesterase 1 (TDP1): qHTS in cells in absence of CPT | DT40 Tdp1-/- hTDP1 cells, no CPT, ATP luminescence, 48 h | Potency, µM (highest dose often 46.2 µM), for the others: top-dose activity change, negative = growth inhibition, hits mostly inhibitors | hit rate 15% among 420,000 | AID 686978, 2013; note: potency is the fitted concentration of half-maximal effect; % is set by controls: 0 for no effect and ±100 for the full control effect; nearly all actives have a fitted effect of over 55% in size
#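 Compound effects on proliferation are scored in DT40 Tdp1-/-;hTDP1 cells in the absence of CPT. ATP levels (CellTiter-Glo luminescence) are recorded after a ≥48 hr, 37 °C incubation.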
# TGFb SMAD3 inh: blocks TGF-b signaling. HepG2 CAGA-GFP TGF-b/SMAD3 reporter, GFP fluorescence, 18 h; TGF-beta stimulated, 500 pg/mL final. Potency, µM (top dose mostly 46.1 µM), inactives show top-dose activity, negative = inhibition, usual class: inhibitors. hit rate 1.2% among 410,000. AID 588855; note: potency is the fitted concentration of half-maximal effect; % is set by controls: 0 for no effect and ±100 for the full control effect; nearly all actives have a fitted effect of over 65% in size
#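 Using HEPG2 CAGA-GFP reporter cells at 1000 cells/well, we pinned test compounds, stimulated with recombinant TGF-beta (500 pg/mL final) and measured total well GFP after 18 h.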
# HepG2 viability: HepG2 cytotoxicity, counter-screen for TGF-b inhibitors; HepG2 CAGA-GFP viability, ATP luminescence, 18 h; Potency, µM (top dose mostly 46.1 µM), inactives show at the highest dose activity change, negative = cytotoxicity, actives largely listed as cytotoxic; hit rate 0.76% among 410,000; AID 588856; note: potency is the fitted concentration of half-maximal effect
#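 CellTiter-Glo luminescence gave cytotoxicity after 18 hours at 37 degrees C. The cells were HepG2 CAGA-GFP in 1% FBS DMEM, stimulated with 500 pg/mL TGF-beta after compound addition. %Activity was normalised to no-cell wells (complete cell-killing) and DMSO (no toxicity), and curves were fitted and classified.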
# ASM inhibitor: blocks human secretory acid sphingomyelinase. P17405. placental ASM, HMU-PC fluorogenic substrate, 60 min. Potency, µM (series often up to 57.5 µM), for inactives: at the top dose activity change, negative = inhibition, most hits filed as inhibitors. hit rate 0.006% among 340,000; note: potency is the fitted concentration of half-maximal effect
# Target sequence (P17405 47-631 limits assumed): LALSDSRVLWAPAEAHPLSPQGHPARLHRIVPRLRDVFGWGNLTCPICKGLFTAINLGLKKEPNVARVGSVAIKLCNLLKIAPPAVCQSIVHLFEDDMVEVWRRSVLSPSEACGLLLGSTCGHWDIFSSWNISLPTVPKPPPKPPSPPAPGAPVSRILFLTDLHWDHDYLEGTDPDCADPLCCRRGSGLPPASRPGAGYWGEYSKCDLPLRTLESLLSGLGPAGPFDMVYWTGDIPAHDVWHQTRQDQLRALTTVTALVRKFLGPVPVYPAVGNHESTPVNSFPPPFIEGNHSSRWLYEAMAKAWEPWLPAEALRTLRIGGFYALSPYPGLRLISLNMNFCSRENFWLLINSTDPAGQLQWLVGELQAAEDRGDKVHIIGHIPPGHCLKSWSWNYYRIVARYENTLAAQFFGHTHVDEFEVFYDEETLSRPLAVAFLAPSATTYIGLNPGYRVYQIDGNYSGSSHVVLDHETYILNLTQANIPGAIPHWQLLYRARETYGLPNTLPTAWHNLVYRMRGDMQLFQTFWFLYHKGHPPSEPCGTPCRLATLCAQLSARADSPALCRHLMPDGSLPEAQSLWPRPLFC
#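 qHTS format. ASM enzyme prepared from human placenta hydrolyses the fluorogenic substrate HMU-PC0 (9 uM final) over 60 min at 37 °C after a 10 min compound preincubation.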
# Starred values were filed as active, the others as inactive; ? = inconclusive; · = no result shown. Unless noted, calls come from the whole dose curve; as a rule, active = well fitted curve in the direction sought with a large enough effect; inconclusive = small, poorly fitted or top-dose-only effect, or another doubt; inactive = no such curve, though single readings can be large; an effect the other way counts as inactive or inconclusive.
SMILES,TDP1 cell CPT,IL1B secr inh,DT40 TDP1 no CPT,TGFb SMAD3 inh,HepG2 viability,ASM inhibitor
COc1cc(Cl)c(C)cc1NC(=O)CSc1nnc(-c2ccccn2)n1Cc1ccco1,?,-7,?,2%,-17%,-9%
COc1cccc(NC(=O)Cn2c(=O)n(-c3cccc(OC)c3)c(=O)c3c4c(sc32)CCCC4)c1,13µM*,·,18µM*,-5%,8%,·
Cc1cc([N+](=O)[O-])ccc1-c1ccc(C2Nc3ccccc3C(=O)N2O)o1 (configuration not stated),23µM*,58,23µM*,-1%,-36%,?
CCc1ccc(C(=O)c2cn(CC(=O)Nc3cc(OC)ccc3OC)c3ccc(Cl)cc3c2=O)cc1,?,·,?,1%,1%,·
O=C1CCN(Cc2ccccc2)CCN1CCOc1ccccc1,21µM*,-4,16µM*,-4%,-1%,0%
COC(=O)c1ccc(NS(=O)(=O)c2ccc3c(c2)oc(=O)n3C)cc1,-29%,0,-8%,8%,2%,-4%
O=C(C1CCCCC1)N1CCC(CO)(Cc2ccccc2Cl)CC1,?,?,21µM*,-2%,-17%,2%
COc1ccc(CCc2ccc3ccccc3n2)cc1,6%,-2,?,-4%,-25%,2%
CCOc1ccc(CC(=O)NCc2ccc3c(c2)CCN3C(C)=O)cc1OCC,5%,·,-3%,0%,-8%,·
CCN(c1ccccc1)c1ncnc2c1cnn2-c1ccc(OC)cc1,8.2µM*,·,5.2µM*,40%,-8%,·
[O-][N+](=Cc1ccccc1)CC1(O)CCCCC1,0%,-12,-10%,0%,-2%,·
COc1ccc(NC(=O)Nc2nc(C(N)CC(C)C)cs2)cc1 (configuration not stated),?,?,16µM*,?,-45%,·
Cc1cc2c(cc1S(=O)(=O)N(C)C1CCCCC1)OCC(=O)N2,?,36,23µM*,1%,2%,-1%
CCOC(=O)c1c(NC(=O)CSc2nnnn2-c2ccccc2)sc2c1CC(C)(C)NC2(C)C,16µM*,-62*,?,-24%,-36%,1%
CC(=O)c1cccc(NC(=O)CSc2nc(=O)n(CCN3CCOCC3)c3c2CCCC3)c1,1%,?,-20%,-3%,-2%,0%
Cc1cccc(C(=O)NCc2nnc(SCC(=O)NC3=NCCS3)n2C)c1,?,-10,16µM*,13%,1%,-1%
COc1ccccc1-c1cc(NCc2ccccc2)ncn1,6.5µM*,·,5.8µM*,·,·,·
Cc1cc(NC(=O)CSc2nc(=O)cc(N)n2-c2ccc(C)c(C)c2)no1,-14%,-19,0%,-3%,-3%,2%
COc1ccccc1C(=O)NC(CCSC)C(=O)NNC(=O)C(C)Oc1ccccc1F (configuration not stated),-1%,-1,?,-14%,5%,3%
S=C1SCN(Cc2ccccn2)CN1Cc1ccco1,6.5µM*,0,5.8µM*,?,-40%,4%
CNC(=O)c1ccc(Nc2nnc(-c3ccc(C)c(S(=O)(=O)N4CCOCC4)c3)c3ccccc23)cc1,21µM*,·,7.3µM*,3%,-25%,·
Cc1nc(NCc2cccnc2)c2c3c(sc2n1)CC(C)CC3 (configuration not stated),?,-4,?,?,-21%,0%
CNC(=O)c1ccc(NC(=O)CCNC(=O)Nc2ccccc2)cc1,17%,15,-4%,-18%,3%,4%
Cc1c(Cl)cccc1NC(=S)N=Nc1c(O)n(CN2CCOCC2)c2ccccc12,5.8µM*,3,1.5µM*,5µM*,-27%,-19%
CC(=O)c1ccc2c(c1)Cc1cc(C(C)=O)ccc1-2,-13%,-28,-20%,0%,-44%,6%
SMILES,TDP1 cell CPT,IL1B secr inh,DT40 TDP1 no CPT,TGFb SMAD3 inh,HepG2 viability,ASM inhibitor
CCOC(=O)C1(NC(=O)C2(NC(=O)CN3C(=O)c4ccccc4C3=O)CCCC2)CCCC1,0%,0,-11%,0%,-9%,2%
Cc1ccc(NC(=O)CNC2CCS(=O)(=O)C2)cc1C (configuration not stated),5%,6,1%,-7%,4%,1%
CCCCN(CCCC)C(=O)CSc1nnc(-c2cc(OC)c(OC)c(OC)c2)o1,18µM*,-54*,14µM*,4%,-11%,-5%
CCOC(=O)N1CCN(CC(=O)Nc2sccc2C#N)CC1,21µM*,68,15µM*,-9%,7%,2%
CCOc1ccc(OCC)c(NC(=O)c2cc(-c3cccs3)nc3ccccc23)c1,0%,·,-12%,-26%,-14%,·
CCOC(=O)N1CCC(NC(=O)C2CCN(Cc3nc(-c4ccc(CC)cc4)oc3C)CC2)CC1,?,-28,?,-16%,-10%,-3%
COc1ccc(-n2nc3ccc(NC(=O)c4ccc(-c5cc(Cl)ccc5Cl)o4)cc3n2)cc1,-18%,·,?,-6%,-14%,·
COc1ccccc1OCc1nc2ccccc2n1Cc1ccccc1,?,·,16µM*,-14%,-6%,·
CCN1CCN(Cc2c(O)ccc3c2O/C(=C\C=C\c2ccccc2OC)C3=O)CC1,?,-23,18µM*,92%,-12%,-9%
COc1ccc(C(O)c2nc(-c3ccccc3)cs2)cc1 (configuration not stated),13µM*,7,10µM*,-22%,-30%,·
CC(=O)Oc1ccc(C2(c3ccc(OC(C)=O)cc3)C(=O)Nc3ccccc32)cc1,6%,·,-14%,·,·,·
N#Cc1ccc(-c2csc(NNC(=O)c3ccccc3)n2)cc1,?,-2,?,-24%,-7%,-2%
O=C1Nc2c(Cl)cc(Cl)cc2C1=O,7.3µM*,-93*,10µM*,?,-55%,5%
COC(=O)c1cccc(S(=O)(=O)N(Cc2ccco2)Cc2cc3cc(OC)ccc3[nH]c2=O)c1,29µM*,-4,?,-5%,-8%,29%
N#C/C(=C\c1ccc(Sc2ccc(Cl)cc2)o1)c1nc2ccccc2[nH]1,21µM*,0,13µM*,5%,-31%,-11%

# Screening results: PubChem BioAssay, National Center for Advancing Translational Sciences (NCATS)
